A short description of experiment [1]: qHTS assay to identify small molecule antagonists of the thyroid receptor (TR) signaling pathway - cell viability counter screen (AID 743064). Note: nearly all actives have a fitted effect of over 50% in size. Note: potency is the fitted concentration of half-maximal effect. An outline of the steps:
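Rat GH3 pituitary tumor cells stably expressing two TR response elements driving luciferase were plated, rested 4 h, then dosed with library compounds and T3 (1 nM final). After 23.5 h at 37 °C, CellTiter-Fluor was added for 30 min and fluorescence recorded.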
A general note: Quantitative high-throughput screening tests each substance at several concentrations.

Experiment [2] concerns thyroid hormone receptor (rat, GH3 cells). Description: qHTS assay to identify small molecule agonists of the thyroid receptor (TR) signaling pathway (AID 743066; calls by dose curve).
In experiment [3] the target is Estrogen receptor (Homo sapiens) (UniProt P03372). Description: qHTS assay to identify small molecule antagonists of the estrogen receptor alpha (ER-alpha) signaling pathway (AID 743069; active = well fitted curve in the direction sought with a large enough effect in the signal ratio in the repeat runs, not every such curve was filed as active; inconclusive = weak or mixed curves, or effect the other way; inactive = no such curve, though single readings can be large or run the other way; the % refers to the signal ratio; note: potency is the fitted concentration of half-maximal effect). The gist of the method:
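HEK293 ER-alpha-UAS-bla GripTite cells, held overnight in 2% charcoal-stripped FBS, 5,000 cells/well, preincubated 4 h, then compound plus 17beta-estradiol for 18 h at 37C. Beta-lactamase read by LiveBLAzer B/G FRET substrate, 2 h at room temperature.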

Experiment [4] in a line: qHTS assay to identify small molecule antagonists of the estrogen receptor alpha (ER-alpha) signaling pathway - cell viability counter screen (AID 743074; calls by dose curve;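 note: HEK293 cells carrying ER-alpha-UAS-bla reporter stimulated with 17beta-estradiol; nearly all actives have a fitted effect of over 45% in size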; note: potency is the fitted concentration of half-maximal effect).
Experiment [5] has as its target Estrogen receptor (Homo sapiens) (UniProt P03372). Description: qHTS assay to identify small molecule agonists of the estrogen receptor alpha (ER-alpha) signaling pathway (AID 743075; calls by dose curve; note: potency is the fitted concentration of half-maximal effect).
For experiment [6] the target is unchanged. The experiment is described as follows: qHTS assay to identify small molecule agonists of the estrogen receptor alpha (ER-alpha) signaling pathway using the BG1 cell line (AID 743079). Note: nearly all actives have a fitted effect of over 20% in size. Note: potency is the fitted concentration of half-maximal effect.
A short description of experiment [7]: qHTS assay to identify small molecule antagonists of the estrogen receptor alpha (ER-alpha) signaling pathway using the BG1 cell line (AID 743080; calls by dose curve;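 note: BG1 cells stimulated with 17beta-estradiol alongside compound; nearly all actives have a fitted effect of over 25% in size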; note: potency is the fitted concentration of half-maximal effect). An outline of the steps:
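Endogenous full-length ER-alpha in BG1-Luc-4E2 cells drives a stably integrated 4×ERE luciferase gene; compounds were tested against 17beta-estradiol over 21.5 h, with luminescence and multiplexed viability fluorescence recorded.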

Experiment [8] is described as follows: qHTS assay to identify small molecule antagonists of the estrogen receptor alpha (ER-alpha) signaling pathway using the BG1 cell line - cell viability counter screen (AID 743081).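 Note: compound given together with 17beta-estradiol as the ER stimulus; nearly all actives have a fitted effect of over 45% in size.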 Note: potency is the fitted concentration of half-maximal effect.
The target of the next experiment is Aromatase (Homo sapiens) (UniProt P11511). The experiment is described as follows: qHTS assay to identify aromatase inhibitors (AID 743083). Note: nearly all actives have a fitted effect of over 55% in size. Note: potency is the fitted concentration of half-maximal effect.
Chain of Aromatase (Homo sapiens) (P11511 whole entry, looked up): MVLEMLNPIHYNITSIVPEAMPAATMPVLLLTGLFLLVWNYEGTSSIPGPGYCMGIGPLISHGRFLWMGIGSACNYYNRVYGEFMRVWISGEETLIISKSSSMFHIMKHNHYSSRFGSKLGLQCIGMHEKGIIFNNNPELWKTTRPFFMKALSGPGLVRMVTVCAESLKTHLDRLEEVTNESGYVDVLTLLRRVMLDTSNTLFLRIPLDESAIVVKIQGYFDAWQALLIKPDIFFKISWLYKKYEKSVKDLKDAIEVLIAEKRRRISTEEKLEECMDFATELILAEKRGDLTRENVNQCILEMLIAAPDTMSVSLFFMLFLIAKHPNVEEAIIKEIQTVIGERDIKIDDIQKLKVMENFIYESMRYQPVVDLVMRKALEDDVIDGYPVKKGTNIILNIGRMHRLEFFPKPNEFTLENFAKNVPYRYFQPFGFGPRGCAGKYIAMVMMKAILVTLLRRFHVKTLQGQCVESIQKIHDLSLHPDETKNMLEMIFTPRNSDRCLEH
Experiment [9] in a line: qHTS assay to identify aromatase inhibitors - cell viability counter screen (AID 743084).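 Note: cells stimulated with testosterone during compound exposure; nearly all actives have a fitted effect of over 55% in size.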 Note: potency is the fitted concentration of half-maximal effect.
In experiment [10] the target is Aryl hydrocarbon receptor (Homo sapiens) (UniProt P35869). Description: qHTS assay to identify small molecule that activate the aryl hydrocarbon receptor (AhR) signaling pathway (AID 743085).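 For activation: HG2L7.5c1 human HepG2 liver cells with stably integrated DRE-driven firefly reporter; series mostly up to about 70 µM.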 Note: nearly all actives have a fitted effect of over 15% in size. Note: potency is the fitted concentration of half-maximal effect. An outline of the steps:
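Compounds were tested in HepG2 hepatocellular carcinoma cells harbouring a stably integrated luciferase gene under control of 20 DREs. Increased reporter signal after 24 h treatment at 37C was taken as AhR activation.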

Experiment [11] can be described thus: qHTS assay to identify small molecule that activate the aryl hydrocarbon receptor (AhR) signaling pathway - cell viability counter screen (AID 743086). Note: nearly all actives have a fitted effect of over 45% in size. Note: potency is the fitted concentration of half-maximal effect. The gist of the method:
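HepG2-AhR-luc (HG2L7.5c1) cells, 4000/well, treated 24 h at 37 C with compound; viability measured as CellTiter-Fluor fluorescence after 30 min in the same wells as the luciferase read.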

For experiment [12], the target named is Peroxisome proliferator-activated receptor gamma (Homo sapiens) (UniProt P37231). Description: qHTS assay to identify small molecule agonists of the peroxisome proliferator-activated receptor gamma (PPARg) signaling pathway (AID 743094; active = well fitted activation curve with a large enough effect in the signal ratio in the repeat runs, not every such curve was filed as active; inconclusive = weak or mixed curves, or effect the other way; inactive = no such curve, though single readings can be large or run the other way; the % refers to the signal ratio; note: potency is the fitted concentration of half-maximal effect). An outline of the steps: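 GeneBLAzer PPARg UAS-bla HEK293H cells carrying a stably integrated beta-lactamase reporter were pre-incubated 5 h at 37C, then exposed to compounds in DMSO for 17 h at 37C; LiveBLAzer B/G FRET substrate was added for 1 h at room temperature and fluorescence read.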
Chain of Peroxisome proliferator-activated receptor gamma (Homo sapiens) (P37231 whole entry, looked up): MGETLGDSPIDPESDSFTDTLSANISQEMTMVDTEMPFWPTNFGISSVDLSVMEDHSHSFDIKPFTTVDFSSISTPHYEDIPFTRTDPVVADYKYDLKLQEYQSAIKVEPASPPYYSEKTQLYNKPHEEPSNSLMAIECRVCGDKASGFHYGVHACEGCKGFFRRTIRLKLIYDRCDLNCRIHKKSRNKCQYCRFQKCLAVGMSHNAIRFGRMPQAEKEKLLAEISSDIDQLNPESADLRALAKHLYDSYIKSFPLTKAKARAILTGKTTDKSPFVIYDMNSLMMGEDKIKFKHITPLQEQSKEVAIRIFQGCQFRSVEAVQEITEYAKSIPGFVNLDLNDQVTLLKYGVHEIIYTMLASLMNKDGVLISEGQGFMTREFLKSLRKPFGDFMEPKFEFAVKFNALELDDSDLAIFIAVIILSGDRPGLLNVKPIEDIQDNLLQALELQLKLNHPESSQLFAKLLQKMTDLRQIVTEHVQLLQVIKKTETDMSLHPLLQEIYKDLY

Experiment [13] has the same target. The experiment is described as follows: qHTS assay to identify small molecule antagonists of the peroxisome proliferator-activated receptor gamma (PPARg) signaling pathway (AID 743191; calls by dose curve; note: nearly all actives have a fitted effect of over 30% in size; note: potency is the fitted concentration of half-maximal effect). An outline of the steps:
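GeneBLAzer PPARg UAS-bla HEK293H cells, 5 h post-plating, exposed to compounds 17 h at 37C. LiveBLAzer B/G FRET substrate added for 1 h at room temperature; beta-lactamase reporter read by fluorescence intensity.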

Experiment [14] in a line: qHTS assay to identify small molecule antagonists of the peroxisome proliferator-activated receptor gamma (PPARg) signaling pathway - cell viability counter screen (AID 743194). Note: nearly all actives have a fitted effect of over 55% in size. Note: potency is the fitted concentration of half-maximal effect. An outline of the steps: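 Cytotoxicity counter screen in PPARg-bla HEK293H cells, same wells as reporter assay. Compounds plus 50 nM rosiglitazone (final) for 17 h at 37 C, then viability read by CellTiter-Glo luminescence.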

Experiment [15] can be described thus: qHTS assay for small molecule agonists of the antioxidant response element (ARE) signaling pathway (AID 743202; active = well fitted activation curve with a large enough effect in the signal ratio in the repeat runs, not every such curve was filed as active; inconclusive = weak or mixed curves, or effect the other way; inactive = no such curve, though single readings can be large or run the other way; the % refers to the signal ratio). An outline of the steps: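 ARE-bla HepG2 cells (beta-lactamase reporter under the antioxidant response element), plated 5 hours, then exposed to compounds 16 hours at 37 C. LiveBLAzer B/G FRET substrate added for 2 hours at room temperature; fluorescence intensity read.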

Experiment [16] is described as follows: qHTS assay for small molecule agonists of the antioxidant response element (ARE) signaling pathway - cell viability counter screen (AID 743203; calls by dose curve; note: nearly all actives have a fitted effect of over 55% in size; note: potency is the fitted concentration of half-maximal effect). The gist of the method:
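CellSensor ARE-bla HepG2 cells, 2,000 per well, rested 5 hrs at 37C/5% CO2, then exposed to compound in DMSO for 16 hrs; viability read as CellTiter-Glo luminescence after 30 min at room temperature, in the reporter wells.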

A short description of experiment [17]: qHTS assay for small molecule activators of the heat shock response signaling pathway - cell viability counter screen (AID 743209). Note: nearly all actives have a fitted effect of over 50% in size. Note: potency is the fitted concentration of half-maximal effect. The gist of the method: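 CellSensor HSE-bla HeLa cells, plated overnight at 37 C/5% CO2, were exposed to compounds in DMSO for 5 h at 37 C. Viability was then read in the same wells by CellTiter-Glo luminescence after 30 min at room temperature.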

A short description of experiment [18]: qHTS assay for small molecule activators of the heat shock response signaling pathway (AID 743210; active = well fitted activation curve with a large enough effect in the signal ratio in the repeat runs, with a control signal flat, not every such curve was filed as active; inconclusive = weak or mixed curves; the % refers to the signal ratio; note: potency is the fitted concentration of half-maximal effect; for activation: series mostly up to about 63 µM). An outline of the steps: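 HSE-bla HeLa cells (beta-lactamase reporter under heat shock response elements), plated overnight, then exposed to compounds 5 h at 37 C; LiveBLAzer B/G FRET substrate added, 2.5 h at room temperature, fluorescence intensity read.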

The nature of experiment [19]: qHTS assay to identify small molecule antagonists of the thyroid receptor (TR) signaling pathway (AID 743065). The gist of the method:
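GH3.TRE-Luc rat pituitary cells (two TREs driving luciferase) were dosed with compound, then stimulated with 1 nM T3 (final) for 23.5 h at 37 C. ONE-Glo luminescence was the read-out, with CellTiter-Fluor fluorescence as the cytotoxicity counter-screen.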

Values joined by “and” are separate entries in the source; they are usually repeats but may differ in a detail not shown here. Equal values may be shown once. Active and inactive are the calls of the source. Unless noted, calls come from the whole dose curve; as a rule, active = well fitted curve in the direction sought with a large enough effect in the repeat runs; inconclusive = weak or mixed curves; inactive = no such curve, though single readings can be large; an effect the other way counts as inactive or inconclusive.

Chain of Aryl hydrocarbon receptor (Homo sapiens) (P35869 whole entry, looked up): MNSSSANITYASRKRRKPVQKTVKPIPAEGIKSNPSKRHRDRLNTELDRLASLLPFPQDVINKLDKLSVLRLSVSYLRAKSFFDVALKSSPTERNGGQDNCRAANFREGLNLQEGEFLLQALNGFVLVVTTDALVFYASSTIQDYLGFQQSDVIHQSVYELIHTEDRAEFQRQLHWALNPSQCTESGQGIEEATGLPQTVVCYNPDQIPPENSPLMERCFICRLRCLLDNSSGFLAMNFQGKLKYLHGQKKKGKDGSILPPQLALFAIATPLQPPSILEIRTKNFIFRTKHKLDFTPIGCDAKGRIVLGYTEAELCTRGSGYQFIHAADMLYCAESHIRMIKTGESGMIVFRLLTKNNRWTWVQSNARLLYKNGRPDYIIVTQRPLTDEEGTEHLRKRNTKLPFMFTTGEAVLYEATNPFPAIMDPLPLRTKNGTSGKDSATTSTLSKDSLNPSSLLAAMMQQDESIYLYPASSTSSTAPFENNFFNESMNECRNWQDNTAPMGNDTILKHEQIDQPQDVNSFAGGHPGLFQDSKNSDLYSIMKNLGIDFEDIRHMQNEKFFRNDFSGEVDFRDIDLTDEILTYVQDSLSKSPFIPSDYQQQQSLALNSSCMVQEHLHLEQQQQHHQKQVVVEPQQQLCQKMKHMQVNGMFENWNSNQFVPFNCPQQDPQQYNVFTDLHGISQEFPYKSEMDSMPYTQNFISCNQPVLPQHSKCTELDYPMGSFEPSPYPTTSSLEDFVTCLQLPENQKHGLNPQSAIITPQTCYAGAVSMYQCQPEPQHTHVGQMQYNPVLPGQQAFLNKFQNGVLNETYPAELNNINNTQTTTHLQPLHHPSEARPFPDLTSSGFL
Chain of Estrogen receptor (Homo sapiens) (P03372 whole entry, looked up): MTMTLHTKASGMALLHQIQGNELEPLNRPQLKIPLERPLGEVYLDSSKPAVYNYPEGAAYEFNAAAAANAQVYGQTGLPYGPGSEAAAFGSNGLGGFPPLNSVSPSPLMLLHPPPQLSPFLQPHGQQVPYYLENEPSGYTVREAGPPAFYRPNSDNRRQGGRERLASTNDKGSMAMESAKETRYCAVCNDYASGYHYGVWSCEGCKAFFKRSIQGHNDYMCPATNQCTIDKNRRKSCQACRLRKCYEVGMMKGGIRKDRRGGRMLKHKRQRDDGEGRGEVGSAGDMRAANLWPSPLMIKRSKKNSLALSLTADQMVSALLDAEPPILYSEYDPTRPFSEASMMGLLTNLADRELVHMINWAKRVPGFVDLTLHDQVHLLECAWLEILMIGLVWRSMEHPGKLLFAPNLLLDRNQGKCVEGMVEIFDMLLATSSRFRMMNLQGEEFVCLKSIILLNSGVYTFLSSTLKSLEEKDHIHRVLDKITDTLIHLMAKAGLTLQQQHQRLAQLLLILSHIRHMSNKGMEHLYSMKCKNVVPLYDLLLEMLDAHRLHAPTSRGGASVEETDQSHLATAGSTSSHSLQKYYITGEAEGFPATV

`NC(=S)NC(N)=S`: the Potency entry in [1], in [3], in experiment [4], in experiment [5], in experiment [6] and in [7] was “inactive” in each case. Further, the Potency entry (in experiment [8]; with Aromatase (Homo sapiens); in experiment [9]; in experiment [10]; in [11]; in [12]) was “inactive” each time. Moreover, the Potency result in [13], in experiment [14], in experiment [15], in experiment [16] and in [17] was “inactive” each time. Also, the outcome in [2] was inactive. The Potency in [18] was 34.7 µM (active).

For the compound `CN(C)c1ccc(C(=C2C=CC(=[N+](C)C)C=C2)c2ccc(N(C)C)cc2)cc1`, the Potency was 1.88 µM (active) and 859 nM (active) and 8.63 µM (active) in experiment [1]; 1.33 µM (active) and 431 nM (active) and 545 nM (active) in [19]; 34.7 µM [cytotoxic] (active) in experiment [3]; 10.7 µM (active) and 8.67 µM (active) and 24.5 µM (active) in experiment [4]; 3.07 µM [inconclusive] (active) in experiment [5]; 2.42 µM (active) and 3.86 µM (active) in experiment [7]. Moreover, the Potency is 13.3 µM (active) and 12.1 µM (active) and 24.3 µM (active) in experiment [8]; 2.98 µM (active) and 608 nM (active) and 864 nM (active) in the experiment with Aromatase (Homo sapiens); 10.6 µM (active) and 3.05 µM (active) and 7.7 µM (active) in experiment [9]; 2.42 µM (active) in experiment [10]; 9.44 µM (active) and 19.2 µM (active) and 24.3 µM (active) in experiment [11]; 8.49 µM (active) in [12]. Besides, the Potency was 1.94 µM (active) and 1.95 µM (active) and 5.96 µM (active) in experiment [14]; 9.64 µM (active) and 10.9 µM (active) and 11.9 µM (active) in experiment [16]; 1.73 µM (active) and 4.36 µM (active) and 6.68 µM (active) in experiment [17].

As to `[Cu+]`, the Potency entry in experiment [1], in experiment [3], in experiment [4], in experiment [5], in [8] and in experiment [11] was “inactive” throughout. Also, the Potency result in experiment [14], in experiment [16] and in [17] was “inactive” in each case. In experiment [2], the compound was classed as inactive.

For `O=[N+]([O-])c1ccc(O)cc1C(F)(F)F`, the Potency is 54.5 µM (active) in experiment [1]; 21.7 µM (active) in [19]; 68.6 µM (active) in experiment [9]; 61.1 µM (active) in experiment [11]; 38.9 µM (active) in experiment [14]. Also, the Potency entry in experiment [10], in experiment [12], in [13], in experiment [17] and in [18] was “inactive” in each case.

As for `CC(C)CCOC(=O)/C=C/c1ccccc1`, the Potency entry (in [1]; in experiment [3]; in experiment [5]; in experiment [8]; in the experiment with Aromatase (Homo sapiens); in [9]) was “inactive” each time. For the same compound, the Potency entry in experiment [10], in experiment [11], in experiment [12], in experiment [14], in [16] and in [17] was “inactive” in each case. Moreover, the Potency entry in [18] is “inactive”. In experiment [2], the compound was classed as inactive. In addition, in experiment [6], the Potency is 24.4 µM (active).

Consider `O=S(=O)(O)c1ccc(N=Nc2c(O)ccc3ccccc23)cc1`, for which the Potency in experiment [1] is 30.6 µM (active); in experiment [8], 27.3 µM (active); in experiment [9] it was 17.2 µM (active); in experiment [10], 27.3 µM (active); in experiment [11] it was 24.3 µM (active). Also, the call in experiment [2] was inactive. Moreover, the Potency entry in experiment [3], in experiment [4], in [5], in experiment [6], in experiment [12] and in experiment [13] was “inactive” in each case. Also, the Potency result in experiment [14] and in [18] was “inactive” throughout.

Regarding `CCCCCCCCCCCCCCCC[N+](C)(C)CC`, the Potency in experiment [1] was 5.96 µM (active) and 15.4 µM (active); in experiment [19], 4.22 µM (active) and 6.13 µM (active); in experiment [4], 19 µM (active) and 55.1 µM (active); in experiment [8], 54.6 µM (active); in the experiment with Aromatase (Homo sapiens) it was 9.44 µM (active) and 8.66 µM (active); in [9], 21.1 µM (active) and 48.7 µM (active). The Potency in experiment [11] is 18.8 µM (active) and 48.7 µM (active); in experiment [13], 23.7 µM (active); in [14] it was 17.4 µM (active) and 26.6 µM (active); in [17] it was 39 µM (active) and 23.7 µM (active). Besides, the Potency entry in experiment [5] and in experiment [10] was “inactive” throughout.

These data come from PubChem BioAssay (Tox21).
